What was measured:
Experiment in all cases: log2 ratio of Biotin-Ahx-Ub-VS probe labelling (fragment/DMSO); higher = less target engagement (more negative = stronger competition), active = hit call of the paper (q ≤ 0.05, log2 ratio ≤ -1)
Conditions in all cases: compound concentration: 200 uM; treatment time: 3 h
USP34 = USP34 (UniProt Q70CQ2)
Summary of the method: (§1)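 Average log2 ratios of fragment over vehicle were obtained by unpaired t-test from global-median-normalised Spectronaut label-free quantities. Proteins with ≥2 unique peptides were included. HEK293T lysate (495 µg per sample) was treated in triplicate with fragment at 200 µM or vehicle for 3 h, then with Biotin-Ahx-Ub-VS at 0.5 µM final for 1 h, and labelled DUBs were NeutrAvidin-enriched and run by diaPASEF LC-MS/MS.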

USP36 = target: T1, USP36 (UniProt Q9P275)
T1 sequence (whole entry): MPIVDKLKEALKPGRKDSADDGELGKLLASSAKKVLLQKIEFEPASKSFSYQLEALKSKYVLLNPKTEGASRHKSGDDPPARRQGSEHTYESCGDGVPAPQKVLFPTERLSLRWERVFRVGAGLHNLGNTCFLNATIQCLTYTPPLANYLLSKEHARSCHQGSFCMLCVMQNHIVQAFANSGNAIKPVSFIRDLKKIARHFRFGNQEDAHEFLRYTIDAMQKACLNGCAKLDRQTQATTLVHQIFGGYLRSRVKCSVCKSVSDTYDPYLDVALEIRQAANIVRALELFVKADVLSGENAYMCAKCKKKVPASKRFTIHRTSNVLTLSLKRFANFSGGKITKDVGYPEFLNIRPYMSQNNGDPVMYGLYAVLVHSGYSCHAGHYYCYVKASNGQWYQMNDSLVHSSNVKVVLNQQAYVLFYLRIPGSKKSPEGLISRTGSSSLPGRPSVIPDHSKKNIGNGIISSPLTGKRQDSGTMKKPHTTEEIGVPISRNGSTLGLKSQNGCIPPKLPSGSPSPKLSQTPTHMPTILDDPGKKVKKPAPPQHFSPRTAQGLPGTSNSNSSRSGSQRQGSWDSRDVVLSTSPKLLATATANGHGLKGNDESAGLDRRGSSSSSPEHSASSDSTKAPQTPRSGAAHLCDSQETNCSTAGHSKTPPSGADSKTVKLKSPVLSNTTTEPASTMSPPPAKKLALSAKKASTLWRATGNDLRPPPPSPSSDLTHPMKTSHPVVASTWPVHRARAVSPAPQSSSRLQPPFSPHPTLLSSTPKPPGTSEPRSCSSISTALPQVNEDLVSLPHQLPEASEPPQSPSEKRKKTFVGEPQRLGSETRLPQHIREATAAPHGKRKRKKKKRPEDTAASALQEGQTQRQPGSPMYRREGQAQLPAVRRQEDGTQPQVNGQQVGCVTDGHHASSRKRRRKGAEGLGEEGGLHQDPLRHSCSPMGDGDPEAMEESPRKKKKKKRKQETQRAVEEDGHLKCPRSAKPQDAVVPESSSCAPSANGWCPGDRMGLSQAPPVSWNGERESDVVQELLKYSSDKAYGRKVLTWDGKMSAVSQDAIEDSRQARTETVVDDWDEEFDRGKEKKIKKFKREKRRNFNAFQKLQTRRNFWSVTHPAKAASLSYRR
Summary of the method: as §1

USP38 = target: T2, USP38 (UniProt Q8NB14)
T2 sequence (whole entry): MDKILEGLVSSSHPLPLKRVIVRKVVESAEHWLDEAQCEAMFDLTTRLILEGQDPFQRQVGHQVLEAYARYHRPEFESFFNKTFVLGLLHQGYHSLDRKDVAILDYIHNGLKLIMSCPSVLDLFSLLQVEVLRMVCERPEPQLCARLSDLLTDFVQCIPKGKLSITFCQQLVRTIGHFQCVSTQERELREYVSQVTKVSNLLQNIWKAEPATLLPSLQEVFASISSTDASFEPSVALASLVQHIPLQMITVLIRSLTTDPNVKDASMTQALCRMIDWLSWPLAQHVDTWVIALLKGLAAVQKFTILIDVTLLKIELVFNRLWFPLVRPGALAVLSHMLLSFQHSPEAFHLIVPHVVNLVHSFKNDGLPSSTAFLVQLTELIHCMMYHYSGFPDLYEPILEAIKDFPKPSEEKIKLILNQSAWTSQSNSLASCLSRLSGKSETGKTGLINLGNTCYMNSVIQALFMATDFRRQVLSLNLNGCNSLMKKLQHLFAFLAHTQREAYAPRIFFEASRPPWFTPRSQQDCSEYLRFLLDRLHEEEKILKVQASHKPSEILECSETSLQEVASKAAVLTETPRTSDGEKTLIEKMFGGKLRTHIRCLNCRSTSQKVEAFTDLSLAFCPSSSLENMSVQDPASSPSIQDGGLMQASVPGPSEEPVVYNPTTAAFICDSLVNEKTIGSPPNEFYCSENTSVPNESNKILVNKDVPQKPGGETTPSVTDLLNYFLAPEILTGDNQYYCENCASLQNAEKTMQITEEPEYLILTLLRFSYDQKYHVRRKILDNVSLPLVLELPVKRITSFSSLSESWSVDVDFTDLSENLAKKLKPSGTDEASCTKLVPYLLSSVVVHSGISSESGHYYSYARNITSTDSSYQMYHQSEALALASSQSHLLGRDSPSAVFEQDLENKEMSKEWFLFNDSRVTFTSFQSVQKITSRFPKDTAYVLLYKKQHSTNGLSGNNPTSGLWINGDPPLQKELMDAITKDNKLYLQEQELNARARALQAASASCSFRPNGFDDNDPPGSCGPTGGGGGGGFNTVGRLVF
Summary of the method: as §1

USP39 = target: T3, USP39 (UniProt Q53GS9)
T3 sequence (whole entry): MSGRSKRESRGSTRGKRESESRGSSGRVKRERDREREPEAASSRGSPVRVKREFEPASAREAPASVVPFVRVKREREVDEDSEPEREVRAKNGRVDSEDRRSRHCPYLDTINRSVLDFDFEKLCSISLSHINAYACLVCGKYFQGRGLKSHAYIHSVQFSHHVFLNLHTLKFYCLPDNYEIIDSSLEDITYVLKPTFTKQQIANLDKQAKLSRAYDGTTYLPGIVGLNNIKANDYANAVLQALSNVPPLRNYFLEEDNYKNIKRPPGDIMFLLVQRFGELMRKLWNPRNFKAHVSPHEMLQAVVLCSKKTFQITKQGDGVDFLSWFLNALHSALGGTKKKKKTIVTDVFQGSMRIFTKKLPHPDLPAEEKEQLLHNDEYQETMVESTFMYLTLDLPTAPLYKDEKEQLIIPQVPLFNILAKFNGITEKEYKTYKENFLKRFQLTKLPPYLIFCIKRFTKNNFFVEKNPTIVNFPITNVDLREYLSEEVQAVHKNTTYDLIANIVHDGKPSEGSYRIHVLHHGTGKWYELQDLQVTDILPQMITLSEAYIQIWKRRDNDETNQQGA
Summary of the method: as §1

USP4 = target: T4, USP4 (UniProt Q13107)
T4 sequence (whole entry): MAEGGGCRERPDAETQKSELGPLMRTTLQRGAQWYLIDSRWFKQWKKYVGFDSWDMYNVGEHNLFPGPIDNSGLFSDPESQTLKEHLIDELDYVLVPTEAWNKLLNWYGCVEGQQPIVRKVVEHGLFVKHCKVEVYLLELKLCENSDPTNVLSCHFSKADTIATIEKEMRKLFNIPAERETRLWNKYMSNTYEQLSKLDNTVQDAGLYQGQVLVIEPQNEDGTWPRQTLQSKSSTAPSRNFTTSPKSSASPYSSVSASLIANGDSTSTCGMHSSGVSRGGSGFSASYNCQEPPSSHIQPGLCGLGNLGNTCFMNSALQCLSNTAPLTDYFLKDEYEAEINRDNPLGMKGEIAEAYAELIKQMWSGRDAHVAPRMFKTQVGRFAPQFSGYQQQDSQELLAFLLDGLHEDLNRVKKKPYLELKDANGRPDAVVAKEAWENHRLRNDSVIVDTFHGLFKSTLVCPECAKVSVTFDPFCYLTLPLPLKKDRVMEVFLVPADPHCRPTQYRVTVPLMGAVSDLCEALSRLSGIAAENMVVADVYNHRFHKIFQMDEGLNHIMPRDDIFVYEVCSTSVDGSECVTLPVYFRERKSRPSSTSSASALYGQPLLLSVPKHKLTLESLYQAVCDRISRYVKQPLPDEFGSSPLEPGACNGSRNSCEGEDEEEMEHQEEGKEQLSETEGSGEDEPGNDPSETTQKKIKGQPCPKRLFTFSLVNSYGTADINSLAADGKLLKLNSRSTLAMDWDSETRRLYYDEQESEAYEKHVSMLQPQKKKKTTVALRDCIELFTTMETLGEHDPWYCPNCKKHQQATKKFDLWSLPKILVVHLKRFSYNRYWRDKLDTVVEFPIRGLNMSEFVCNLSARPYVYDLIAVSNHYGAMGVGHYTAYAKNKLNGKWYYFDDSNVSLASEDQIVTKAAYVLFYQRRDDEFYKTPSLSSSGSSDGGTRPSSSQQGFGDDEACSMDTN
Summary of the method: as §1

Measured: log2 ratio of Biotin-Ahx-Ub-VS probe labelling

Chain of USP34 (Q70CQ2 whole entry, the tested form may be a part): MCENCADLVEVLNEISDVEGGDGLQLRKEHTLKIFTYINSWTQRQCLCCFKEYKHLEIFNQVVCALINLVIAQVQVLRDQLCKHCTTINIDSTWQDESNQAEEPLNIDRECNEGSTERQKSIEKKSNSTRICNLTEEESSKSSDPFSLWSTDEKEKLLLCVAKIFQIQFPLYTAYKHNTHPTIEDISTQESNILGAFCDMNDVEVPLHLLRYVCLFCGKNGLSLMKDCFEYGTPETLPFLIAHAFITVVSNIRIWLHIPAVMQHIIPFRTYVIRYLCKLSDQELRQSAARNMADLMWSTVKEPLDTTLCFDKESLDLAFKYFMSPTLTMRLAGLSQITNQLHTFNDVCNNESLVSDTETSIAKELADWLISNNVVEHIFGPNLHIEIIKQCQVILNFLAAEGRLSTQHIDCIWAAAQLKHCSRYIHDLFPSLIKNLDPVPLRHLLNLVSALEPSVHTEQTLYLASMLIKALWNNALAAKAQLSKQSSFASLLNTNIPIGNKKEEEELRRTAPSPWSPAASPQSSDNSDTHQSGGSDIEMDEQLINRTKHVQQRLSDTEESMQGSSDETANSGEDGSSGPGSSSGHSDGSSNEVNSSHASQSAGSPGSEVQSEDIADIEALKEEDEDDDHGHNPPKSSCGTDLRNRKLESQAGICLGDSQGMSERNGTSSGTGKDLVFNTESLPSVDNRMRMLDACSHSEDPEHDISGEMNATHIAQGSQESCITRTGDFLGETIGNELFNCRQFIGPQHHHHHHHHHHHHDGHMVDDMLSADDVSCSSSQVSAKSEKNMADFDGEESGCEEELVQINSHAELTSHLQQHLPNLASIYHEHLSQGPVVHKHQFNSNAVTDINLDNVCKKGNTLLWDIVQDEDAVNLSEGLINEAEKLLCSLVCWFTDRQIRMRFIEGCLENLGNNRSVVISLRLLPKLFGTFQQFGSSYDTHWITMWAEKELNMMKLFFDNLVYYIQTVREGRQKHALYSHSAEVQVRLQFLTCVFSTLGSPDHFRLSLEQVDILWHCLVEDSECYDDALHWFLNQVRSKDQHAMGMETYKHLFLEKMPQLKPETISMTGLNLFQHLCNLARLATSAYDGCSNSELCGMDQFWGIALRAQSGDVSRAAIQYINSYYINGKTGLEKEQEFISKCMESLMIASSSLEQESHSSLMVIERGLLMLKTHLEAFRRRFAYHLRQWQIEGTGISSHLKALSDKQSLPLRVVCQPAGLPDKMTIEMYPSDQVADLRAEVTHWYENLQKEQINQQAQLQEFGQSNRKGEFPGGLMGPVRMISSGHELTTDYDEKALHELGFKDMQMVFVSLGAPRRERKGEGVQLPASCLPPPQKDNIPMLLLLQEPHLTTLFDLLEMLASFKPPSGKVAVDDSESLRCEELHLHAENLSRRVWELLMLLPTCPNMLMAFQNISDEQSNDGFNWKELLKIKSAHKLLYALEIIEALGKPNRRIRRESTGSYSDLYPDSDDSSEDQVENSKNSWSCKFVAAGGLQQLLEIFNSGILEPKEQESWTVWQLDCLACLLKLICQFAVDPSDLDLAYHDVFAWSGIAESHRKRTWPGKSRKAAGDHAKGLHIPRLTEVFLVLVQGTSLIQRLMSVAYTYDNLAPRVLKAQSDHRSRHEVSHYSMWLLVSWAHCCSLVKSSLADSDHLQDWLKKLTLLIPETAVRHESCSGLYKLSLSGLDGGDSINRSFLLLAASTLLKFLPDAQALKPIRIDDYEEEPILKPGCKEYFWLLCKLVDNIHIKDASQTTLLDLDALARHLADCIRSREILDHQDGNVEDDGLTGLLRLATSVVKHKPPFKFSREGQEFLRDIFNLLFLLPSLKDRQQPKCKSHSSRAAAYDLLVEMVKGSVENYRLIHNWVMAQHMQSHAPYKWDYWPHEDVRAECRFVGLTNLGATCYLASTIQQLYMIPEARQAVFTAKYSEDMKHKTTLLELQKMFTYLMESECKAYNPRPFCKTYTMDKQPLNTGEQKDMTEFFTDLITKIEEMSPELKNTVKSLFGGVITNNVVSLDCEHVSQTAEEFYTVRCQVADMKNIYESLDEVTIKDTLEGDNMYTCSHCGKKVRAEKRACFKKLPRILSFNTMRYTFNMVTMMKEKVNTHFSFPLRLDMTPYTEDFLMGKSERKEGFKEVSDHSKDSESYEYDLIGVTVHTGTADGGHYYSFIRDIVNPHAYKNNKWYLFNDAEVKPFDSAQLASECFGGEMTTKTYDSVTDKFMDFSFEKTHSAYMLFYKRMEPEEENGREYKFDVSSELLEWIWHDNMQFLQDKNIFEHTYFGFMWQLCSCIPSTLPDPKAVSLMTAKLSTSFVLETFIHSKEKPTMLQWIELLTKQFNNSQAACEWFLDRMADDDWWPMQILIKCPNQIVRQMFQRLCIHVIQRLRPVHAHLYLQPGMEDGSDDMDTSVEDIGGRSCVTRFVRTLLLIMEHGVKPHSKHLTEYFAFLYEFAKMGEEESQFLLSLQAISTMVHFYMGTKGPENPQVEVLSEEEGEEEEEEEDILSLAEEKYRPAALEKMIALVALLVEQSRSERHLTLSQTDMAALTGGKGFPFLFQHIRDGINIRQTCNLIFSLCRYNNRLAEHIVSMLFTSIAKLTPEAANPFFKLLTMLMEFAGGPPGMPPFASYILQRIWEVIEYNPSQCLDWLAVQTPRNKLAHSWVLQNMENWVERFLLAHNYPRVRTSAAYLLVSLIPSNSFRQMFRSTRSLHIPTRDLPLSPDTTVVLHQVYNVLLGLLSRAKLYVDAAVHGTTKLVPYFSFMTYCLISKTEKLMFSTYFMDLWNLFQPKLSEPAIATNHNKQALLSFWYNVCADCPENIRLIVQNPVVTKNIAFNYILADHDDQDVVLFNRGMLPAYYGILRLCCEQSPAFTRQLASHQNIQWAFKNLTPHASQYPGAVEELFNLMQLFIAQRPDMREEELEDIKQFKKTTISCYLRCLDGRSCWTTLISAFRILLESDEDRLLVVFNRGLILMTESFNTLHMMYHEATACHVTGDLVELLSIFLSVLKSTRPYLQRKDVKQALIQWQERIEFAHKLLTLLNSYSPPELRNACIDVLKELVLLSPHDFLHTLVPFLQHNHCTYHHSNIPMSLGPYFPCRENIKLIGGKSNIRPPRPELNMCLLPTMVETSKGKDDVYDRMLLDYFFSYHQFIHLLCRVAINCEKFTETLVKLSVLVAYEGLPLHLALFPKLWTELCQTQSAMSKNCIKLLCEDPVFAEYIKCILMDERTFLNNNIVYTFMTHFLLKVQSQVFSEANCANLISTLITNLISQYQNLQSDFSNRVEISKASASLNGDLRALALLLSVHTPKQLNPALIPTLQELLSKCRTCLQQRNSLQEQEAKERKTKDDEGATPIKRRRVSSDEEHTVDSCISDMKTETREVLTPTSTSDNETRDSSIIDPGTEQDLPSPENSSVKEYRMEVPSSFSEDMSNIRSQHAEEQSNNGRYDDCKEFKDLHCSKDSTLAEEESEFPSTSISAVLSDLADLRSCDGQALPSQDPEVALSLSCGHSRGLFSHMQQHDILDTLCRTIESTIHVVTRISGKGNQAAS

Cc1ccc(CC(NC(=O)CCl)c2ccccn2)cc1.Cl (stereo not given)
inactive: USP34 -0.162 | USP36 0.13 | USP38 -0.114 | USP39 -0.181 | USP4 0.169
